# Experimental data from PubChem BioAssay.
# Test: COS7 lysate on small-molecule microarray, probe aHis, 635 nm (AID 1123);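 also: z-score combines 667nm fluorescence intensity with signal-to-noise per printed compound spot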
# Conditions: COS7 cell lysate, fluorescence, higher = more signal
row,SMILES,composite z-score
1,CCCCCN1CC=CC23O[C@@H]4C=CCOC(=O)[C@@H]4[C@H]2C(=O)N(C(C)CO)[C@@H]3C1=O (stereo partly specified),-0.284
2,CO[C@H]1O[C@H](CO)[C@@H](OC(=O)Nc2cccc(F)c2)[C@H](OC(=O)Nc2ccccc2)[C@H]1OC(=O)Nc1ccccc1,1.24
3,NC(=O)[C@@H]1[C@H]2C(=O)O[C@H](c3ccccc3)[C@H](c3ccccc3)N2[C@H](c2ccc(O)cc2)[C@@]12C(=O)Nc1ccc(C#CC3=CCCCC3)cc12,2
4,C=CC1c2cc(O)c(OC)cc2CCN1Cc1cccc(OC(F)(F)F)c1 (stereo unspecified),3.33
5,CC(C)[Si](C#CCCCC#N)(O[C@H](c1ccccc1)c1cn(Cc2cccc(Cl)c2)nn1)C(C)C,0.79
6,COC(=O)c1c2oc(c1C(=O)OC)C(=O)NC1(CCCCC1)c1cn(nn1)C[C@H](Cc1ccccc1)NC(=O)N[C@H](CO)CC2,1.75
